Bioassay records: PubChem, National Center for Advancing Translational Sciences (NCATS)
IL2 activator – activators of IL-2. AID 652025. actives 0.065% (n = 360,000). IL-2 activation reporter assay, cell-based qHTS; stimulated with anti-CD3/CD4/CD28 beads; in transgenic mouse T cells. activation, % (series mostly up to about 46 µM); in the data active = activation above about 50%; inconclusive = mostly about 30% to 49%
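Unstimulated transgenic mouse T cells; 60-min compound exposure; bead-based TCR/CD4/CD28 stimulation; 18 h culture, 37 degrees C; dual fluorescence (EGFP, DsRed) plate cytometry.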
NPSR antagonist – neuropeptide S receptor (human) antagonism, cAMP; Q6W5P4; CHO-NPSR cells, cAMP TR-FRET, antagonist mode; Potency, µM (doses to about 38.3 µM), hits mostly inhibitors; actives 1% (n = 220,000); AID 1461; note: nearly all actives have a fitted effect of over 50% in size
PKM2 activator – increases activity of human pyruvate kinase M2; P14618; purified PKM2, Kinase-Glo ATP luminescence, activation; response scale: 0% is enzyme alone, no compound; Potency, µM (titrated, usually from 57.5 µM), actives largely listed as activators; actives 0.34% (n = 260,000); AID 1631; note: nearly all actives have a fitted effect of over 55% in size
Target sequence (P14618 whole entry, looked up): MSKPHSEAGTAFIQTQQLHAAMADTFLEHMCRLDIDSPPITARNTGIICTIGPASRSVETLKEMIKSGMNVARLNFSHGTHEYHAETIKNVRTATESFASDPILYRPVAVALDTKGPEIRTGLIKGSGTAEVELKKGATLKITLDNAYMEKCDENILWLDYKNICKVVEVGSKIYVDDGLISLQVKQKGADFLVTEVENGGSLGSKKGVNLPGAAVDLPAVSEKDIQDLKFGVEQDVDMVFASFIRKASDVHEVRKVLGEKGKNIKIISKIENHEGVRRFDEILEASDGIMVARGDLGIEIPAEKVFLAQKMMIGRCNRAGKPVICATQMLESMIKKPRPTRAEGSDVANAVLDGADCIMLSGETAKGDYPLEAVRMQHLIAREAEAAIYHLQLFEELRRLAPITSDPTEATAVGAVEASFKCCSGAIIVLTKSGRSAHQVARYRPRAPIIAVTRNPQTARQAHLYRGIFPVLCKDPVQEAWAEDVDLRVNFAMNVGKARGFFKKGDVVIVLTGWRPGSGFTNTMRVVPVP
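Purified hPK-M2 (>95%) run at intermediate activity with 0.1 mM ADP and 0.5 mM PEP in 50 mM imidazole pH 7.2, KCl, MgCl2; 1 h room temperature. ATP formed read by Kinase-Glo luminescence; normalized to uninhibited and no-enzyme controls.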
ClpP mod – qHTS Assay for Activators of ClpP; purified B. subtilis ClpP, FRET peptide cleavage, 20 min; actives 1.9% (n = 340,000); Potency, µM (highest dose often 57.5 µM); ATP-dependent Clp protease proteolytic subunit (Bacillus subtilis (strain 168)), P80244; active = well fitted falling curve with a large enough effect; inconclusive = small, poorly fitted or top-dose-only effect; inactive = no such curve, though single readings can be large or run the other way; note: the source files actives as falling curves though it sought activators and does not explain the sign; nearly all actives have a fitted effect of over 65% in size
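FRET quenching reversal measured ClpP activation: 10 microg/mL B. subtilis ClpP at pH 8 with the FRET-FV decapeptide, read at 430 nm after 320 nm excitation. The 20-min minus 0-min signal was scaled between DMSO/no-enzyme wells and ADEP (5.8 microM final).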
A number is an active result. A selection: hits, their analogues and other compounds. The true share with any hit is near 2%. Unless noted, calls come from the whole dose curve; as a rule, active = well fitted curve in the direction sought with a large enough effect; inconclusive = small, poorly fitted or top-dose-only effect, or another doubt; inactive = no such curve, though single readings can be large; an effect the other way counts as inactive or inconclusive.

`CC(C)c1nnc(NC(=O)CCC(=O)N2CCN(c3ccccn3)CC2)s1` gave IL2 activator inactive, NPSR antagonist inactive, PKM2 activator inactive and ClpP mod inconclusive.
`CN(C)c1ccc(-c2ccnc3c2CC(C)(C(=O)NCc2ccccc2)O3)cc1` (stereo not drawn) gave IL2 activator inactive and ClpP mod inactive.
For CCOC(=O)c1[nH]c2ccc(OC)cc2c1NC(=O)CN1CCSCC1 the results were IL2 activator inactive, NPSR antagonist inactive, PKM2 activator inactive and ClpP mod 12.6µM.
Screening CCCSCCCNC(=O)Cn1c(-c2cccs2)cc2ccccc21 returned ClpP mod 28.2µM.
For NC(=O)c1ccc2nc(-c3ccccc3)c(-c3ccccc3)nc2c1 the results were IL2 activator inactive and ClpP mod inactive.
For CCCC[n+]1c(C)ccc2ccccc21 the results were ClpP mod inactive.
`Cc1c(Cl)cccc1NC(=O)CSc1nc(=O)n(CCCN2CCOCC2)c2c1CCC2` gave IL2 activator inactive and ClpP mod 20µM.
CCCCCCCCN1C(=O)[C@H](CC(=O)NCc2ccccc2)C[C@@]2(C(=O)OC)CC(C)(C)CC=C12 was read as IL2 activator inactive and ClpP mod inactive.
For CCN(CC)CCNC(=O)c1cn(CC)c2cc(N3CCN(C(=O)c4ccco4)CC3)c(F)cc2c1=O the results were IL2 activator inactive, NPSR antagonist inactive, PKM2 activator inactive and ClpP mod inactive.
For CC(=O)COc1ccc2c3c(c(=O)oc2c1C)CCCCC3 the results were IL2 activator inactive, NPSR antagonist inactive, PKM2 activator inactive and ClpP mod 25µM.
Screening COc1ccc(Cl)cc1NC(=O)CN(C)C(=O)c1cccc(S(=O)(=O)N2CCN(C)CC2)c1 returned IL2 activator inactive and ClpP mod inactive.
COc1ccc(S(=O)(=O)N(C)c2ccc(C(=O)N3CCCCC3)cc2)cc1 was read as IL2 activator inactive, PKM2 activator inactive and ClpP mod inactive.
For COc1ccc(Cn2nnnc2CN(Cc2cc3ccc(C)cc3[nH]c2=O)C2CCCC2)cc1 the results were IL2 activator 55, NPSR antagonist inconclusive, PKM2 activator inactive and ClpP mod inactive.
OC(COc1ccc(Cl)cc1)CN1C2=NCCCN2c2ccccc21 (stereo not drawn) was read as IL2 activator inactive, NPSR antagonist inactive, PKM2 activator inactive and ClpP mod 22µM.
COc1ccccc1-c1noc(CCC(=O)N2CCN(c3cc(C)ccc3C)CC2)n1 was read as IL2 activator inactive and ClpP mod inactive.
`O=C(c1ccco1)N1CCN(Cc2cc(=O)c(OCc3c(F)cccc3Cl)co2)CC1` gave IL2 activator inactive.
For Cc1cc(C(F)(F)F)c2c(C)nn(-c3ccccc3)c2n1 the results were IL2 activator inactive and ClpP mod 28.2µM.
For Cc1c(OCC(=O)N(C)C)ccc2c3c(c(=O)oc12)CCCCC3 the results were IL2 activator inactive, NPSR antagonist inactive, PKM2 activator inactive and ClpP mod inactive.
For COc1ccc(/C=C/C(=O)N2CCCc3ccccc32)c(OC)c1 the results were IL2 activator inactive and PKM2 activator inactive.
`CC(CNC(=O)Cn1c(-c2cccs2)cc2ccccc21)c1ccccc1` (stereo not drawn) gave ClpP mod 15.8µM.
`CCCCCCCCCn1c2c(c(=N)c3c1CCC3)CCC2` gave IL2 activator inactive, NPSR antagonist 7.9µM, PKM2 activator inactive and ClpP mod inactive.
`COC(=O)C1CSC(C(=O)OC)N1C(=O)Nc1ccc(Cl)c(Cl)c1` (stereo not drawn) gave IL2 activator inactive, NPSR antagonist inactive, PKM2 activator inactive and ClpP mod inactive.
`CCC(=O)O[C@]1(C(=O)CCl)[C@@H](C)C[C@H]2[C@@H]3CCC4=CC(=O)C=C[C@]4(C)[C@@]3(F)[C@@H](O)C[C@@]21C` gave IL2 activator inactive, NPSR antagonist 2µM, PKM2 activator inactive and ClpP mod inactive.
`COc1cc2c(C#N)c(N3CCc4ccccc4C3)nc(N)c2c(N)n1` gave IL2 activator inactive, NPSR antagonist inactive, PKM2 activator inactive and ClpP mod 28µM.
Screening COc1ccc(-n2nc3cc(C)c(NC(=O)c4cccnc4)cc3n2)cc1 returned IL2 activator inactive, NPSR antagonist inactive, PKM2 activator inactive and ClpP mod 25µM.
`COc1ccc(-c2cc(C(=O)N3CCc4ccccc4C3)no2)cc1` gave IL2 activator inactive, NPSR antagonist inactive, PKM2 activator inactive and ClpP mod inactive.
`O=C(/C=C/c1ccc2c(c1)OCO2)NCCSCc1cccc(Cl)c1` gave IL2 activator inactive, NPSR antagonist inactive, PKM2 activator inactive and ClpP mod 32µM.
`Cc1cc(-c2nnc(CCC(=O)NCc3ccc(F)c(F)c3)o2)no1` gave IL2 activator inactive, NPSR antagonist inactive, PKM2 activator inactive and ClpP mod inactive.
For CC(=O)OCCNC(=O)c1cc2ccccc2oc1=O the results were IL2 activator inactive, NPSR antagonist inactive, PKM2 activator inactive and ClpP mod 25.1µM.
`Nc1cccc2[nH]c(=O)c3ccccc3c12` gave IL2 activator inactive and ClpP mod 28µM.
O=C(/C=C/c1ccc2c(c1)OCO2)NCCCN1CCOCC1 was read as IL2 activator inactive, NPSR antagonist inactive, PKM2 activator inactive and ClpP mod 16µM.
COCc1cc(C)nc(N2CCN(c3ccccc3)CC2)c1C#N was read as IL2 activator inactive, NPSR antagonist inactive, PKM2 activator inactive and ClpP mod inactive.
Screening COC(=O)c1ccccc1NC1OC(=O)c2ccccc21 (stereo not drawn) returned IL2 activator inactive, NPSR antagonist inactive, PKM2 activator inactive and ClpP mod 31.6µM.
For COc1cc(/C=C/C(=O)OCC(=O)Nc2cc(C)c(C)cc2[N+](=O)[O-])ccc1O the results were IL2 activator inactive, NPSR antagonist inactive, PKM2 activator inactive and ClpP mod inactive.
`O=C(O)c1cc(-c2ccc(Cl)s2)nc2ccccc12` gave IL2 activator inactive, NPSR antagonist 6.31µM and PKM2 activator inactive.
Screening CCOc1ccc(N2CC(C(=O)N3CCc4ccccc43)CC2=O)cc1 (stereo not drawn) returned IL2 activator inactive and PKM2 activator inactive.
Screening Cn1c(CCNC(=O)c2ccccc2)nc2cc(NC(=O)C3CCCCC3)ccc21 returned IL2 activator inactive, NPSR antagonist inactive, PKM2 activator inactive and ClpP mod inactive.
For Cc1cc2cc(C#N)c(N3CCN(S(C)(=O)=O)CC3)nc2cc1C the results were IL2 activator inactive, NPSR antagonist inactive, PKM2 activator inactive and ClpP mod 20µM.
